# Source: PubChem
# CYP2C9 activ – human CYP2C9 activators, primary screen, biochemical, luminescence. Cytochrome P450 2C9 (Homo sapiens), P11712. activation factor at 5 µM. recombinant CYP2C9, luciferin-H conversion; stronger effect = higher value; factor 1 = untreated enzyme, 0 = blocked. hit rate 1.4% among 96,000;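 active means activation factor of 2 or more for CYP2C9 at a 5 µM dose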
# Target sequence (P11712 whole entry, looked up): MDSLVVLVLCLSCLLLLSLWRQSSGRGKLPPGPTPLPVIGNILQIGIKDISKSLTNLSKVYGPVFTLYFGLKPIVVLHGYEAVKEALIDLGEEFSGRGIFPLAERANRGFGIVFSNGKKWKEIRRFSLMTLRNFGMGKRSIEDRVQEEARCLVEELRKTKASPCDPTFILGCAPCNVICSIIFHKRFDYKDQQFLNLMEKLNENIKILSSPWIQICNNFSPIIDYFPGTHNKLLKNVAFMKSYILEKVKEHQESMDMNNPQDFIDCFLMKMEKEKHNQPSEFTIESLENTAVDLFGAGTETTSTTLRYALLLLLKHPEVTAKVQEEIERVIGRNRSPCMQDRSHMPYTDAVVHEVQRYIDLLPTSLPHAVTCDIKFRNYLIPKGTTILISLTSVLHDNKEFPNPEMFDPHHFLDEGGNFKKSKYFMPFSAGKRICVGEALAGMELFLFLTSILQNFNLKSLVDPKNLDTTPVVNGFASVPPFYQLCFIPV
# E-sel TNF inh – E-selectin induction blockers in HUVEC – imaging, immunofluorescence, high content, primary screen | HUVEC TNFa-induced E-selectin immunofluorescence | inhibition, % at 2 µM | hit rate 0.71% among 120,000 | AID 1246, 2008;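 active means inhibition above the batch mean plus 3 SD, and confirmed as a hit on visual image review, cut at about 43% in these data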
# CYP2C19 inh – blockers of cytochrome P450 2C19 activity – biochemical, luminescence, ADME assay, primary screen; hit rate 21% among 96,000; CYP2C19 Supersomes, luciferin-H EGE luminescence, 30 min; inhibition, % at 5 µM; AID 778, 2007;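 active means CYP2C19 inhibition above a set limit at 5 µM in the primary screen, cut at about 50% in these data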
# cytoskel mod – modifiers of F-actin cytoskeleton organization, primary screen, imaging, HUVEC, phalloidin staining, high-content imaging. HUVEC TNFa F-actin phalloidin imaging. hit rate 0.18% among 91,000. inhibition, % at 2 µM. AID 836, 2007;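 active means inhibition above the batch mean plus 3 SD and confirmed as a hit by visual image inspection, cut at about 30% in these data, passing the limit was not always enough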
# CYP2C9 inhib – blockers of cytochrome P450 2C9 activity – biochemical, luminescence, ADME assay, primary screen. P11712. CYP2C9 Supersomes, luciferin-H conversion. inhibition, % at 5 µM. hit rate 20% among 96,000;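 active means blocking of liver enzyme CYP2C9 beyond about 50% at 5 µM, limit read from the data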
# CYP2C19 act – human CYP2C19 activators, primary screen, biochemical, luminescence | Cytochrome P450 2C19 (Homo sapiens), P33261 | recombinant CYP2C19, luciferin-H EGE luminescence; stronger effect = higher value; 0 = fully inhibited enzyme, 1 = untreated enzyme | activation factor at 5 µM | 96,000 tested, under 10 active;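 active means activation factor of at least 2 at 5 µM in the primary screen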
# Hits are given with their value; 0 = inactive; - = no result shown. Compounds with a hit are over-represented: about 22% of the library has one in this group of screens.
SMILES,CYP2C9 activ,E-sel TNF inh,CYP2C19 inh,cytoskel mod,CYP2C9 inhib,CYP2C19 act
Fc1ccccc1/C=N/Nc1ncnc2nc[nH]c12,-,0,-,-,-,-
O=C(CSc1nnc2sc3ccccc3n12)N1CCN(c2ccccc2)CC1,2.8,0,0,0,0,0
CC1CCCN(Cc2cnc(Cl)s2)C1 (stereo not given),0,0,53,0,0,0
Cc1ccc(S(=O)(=O)N2Cc3ccccc3CC2C(=O)Nn2cnnc2)cc1 (stereo not given),0,-,55,0,0,0
CCOC(=O)c1ccc(NS(=O)C23CC4CC(CC(C4)C2)C3)cc1 (stereo not given),0,0,0,0,0,0
Cc1ccc(NC(=O)CSc2n[nH]c(-c3ccncc3)n2)cc1,0,0,61.5,0,94.4,0
CCCCn1nc2cc(C(=O)NCCc3cccs3)ccc2c1OCC,0,-,61,0,53,0
O=C(COc1ccc(Cl)cc1)NCc1nnc(SCC(=O)NC2CCCCC2)o1,0,-,0,0,0,0
COc1nc(N/N=C/c2cc3c(cc2Br)OCO3)nc(N2CCOCC2)n1,0,0,0,0,77.4,0
CC(C)(C)c1ccc(CN(Cc2ccco2)Cc2nnnn2C2CCCC2)cc1,-,-,-,0,-,-
COC(=O)CC(NC(=O)c1ccc(C)cc1)c1ccc2c(c1)OCO2 (stereo not given),0,0,77.7,0,68.3,0
CC(C)Cc1nc(SCC(=O)NCc2ccccc2)n[nH]1,0,0,0,0,0,0
CN(C)Cc1nc2c(c(=O)[nH]1)C1(CCCCC1)Cc1ccccc1-2,0,-,0,0,0,0
COc1ccc2cc(S(=O)(=O)n3cnc(C)c3)ccc2c1,-,0,-,-,-,-
COC(=O)Cc1c(O)ccn(Cc2ccccc2OC)c1=O,0,0,0,0,0,0
Cc1cc2ccccc2cc(C)c1=O,0,-,0,0,0,0
Cc1cc(-c2ccco2)n(CC(=O)NCc2ccccc2)n1,0,0,74.9,0,0,0
O=C(Nc1ccc(Cl)cn1)c1ccc(COCC(F)(F)C(F)F)o1,0,0,72,0,0,0
COC(=O)Cn1c(=O)c(=O)n(CC(=O)OC)c2ccccc21,-,0,-,-,-,-
Cc1cc(C)nc(SCCC(=O)Nc2cccc3ccccc23)n1,2.5,0,0,0,0,0
CC(=O)Nc1ccc(NC(=O)CSc2ccc(C)cc2)cc1,0,0,70,0,81,0
O=C(CSc1cccc(C(F)(F)F)c1)N1CCN(S(=O)(=O)c2ccccc2)CC1,0,0,59,-,0,0
CCOC(=O)C(NCCc1ccccc1F)(NC(=O)CC)C(F)(F)F (stereo not given),-,0,-,-,-,-
CCC(CC)C(=O)Nc1nnc(SCC(=O)N2CCN(c3ccccc3OC)CC2)s1,0,0,50.3,-,73.4,0
CCCOc1cc(C)c(S(=O)(=O)N2CCOCC2)cc1C,-,0,-,-,-,-
SMILES,CYP2C9 activ,E-sel TNF inh,CYP2C19 inh,cytoskel mod,CYP2C9 inhib,CYP2C19 act
CN(c1ccccc1)S(=O)(=O)c1cccc(C(=O)N2CCN(c3ccccn3)CC2)c1,0,-,79.1,0,88.3,0
O=C(COC(=O)c1ccccc1OCc1ccccc1Cl)NC1CC1,0,0,53,0,0,0
CCCCn1nc2cc(C(=O)N(CC)c3ccc(OC)cc3)ccc2c1OCC,0,-,52,0,75,0
Cc1ccc(NC(=O)Cn2c(=O)oc3cc(S(=O)(=O)N4CCC(C)CC4)ccc32)cc1C,0,0,0,0,67,0
N#Cc1c(NC(=O)CSc2nnc(-c3ccncc3)n2CC2CCCO2)sc2c1CCCC2 (stereo not given),0,0,69,0,87,0
N#CC1=C(N)NC(SCC(=O)O)=C(C#N)C12CCCC2,0,0,0,0,0,0
COc1ccc(CNC(=O)C2CC(c3ccccc3[N+](=O)[O-])=NO2)cc1 (stereo not given),0,0,50.3,-,0,0
O=C(CSc1nnc(-c2ccco2)n1Cc1ccco1)NCc1ccccc1,0,0,65.6,0,84.9,0
O=C(Nc1cccnc1)c1ccc(Cl)c(S(=O)(=O)N2CCCCCC2)c1,0,0,87.8,0,85.4,0
O=C(CCN1C(=O)C2C3C=CC(C3)C2C1=O)Nc1c(F)cc(F)cc1Br (stereo not given),0,0,0,0,0,0
Cc1nc(NC(C)c2ccccc2)c2oc3ccccc3c2n1 (stereo not given),0,0,0,0,60.9,0
Cc1cccc(-c2nc3ccccc3c(=O)n2NC(=S)N(C)C)c1,-,0,-,-,-,-
COc1ccc(-c2nc(C#N)c(NCc3cccnc3)o2)cc1OC,0,0,0,0,51,0
O=C(CSc1n[nH]c(-c2cccnc2)n1)OC1CCCCC1,-,0,-,-,-,-
COc1ccc(S(=O)(=O)N2CCCC2C(=O)Nc2ccc(O)cc2)cc1 (stereo not given),0,0,0,-,0,0
COc1cc(S(=O)(=O)N2CCN(c3ccccc3F)CC2)ccc1Cl,0,0,99,-,90,0
COc1cc(OC)cc(C(=O)Nc2nnc(-c3cccnc3)o2)c1,-,0,-,-,-,-
CCOC(=O)NC1(C(F)(F)F)N=C(c2ccccc2)NC1=O (stereo not given),0,0,0,0,0,0
O=C(NCc1ccc(Cl)cc1)c1ccc(COCC(F)(F)F)o1,0,0,51,0,0,0
C=CCNc1nc2ccccc2nc1NS(=O)(=O)c1cccs1,0,0,0,0,93,0
CCOC(=O)c1ccc(NC(=O)CCC(CC)C(=O)O)cc1 (stereo not given),0,0,0,0,0,0
c1ccc(-n2ncc3c2ncn2nc(CSc4nc5ccccc5s4)nc32)cc1,0,-,0,-,0,0
Cc1nn(C(C)C(=O)NCC2CCCO2)c(=O)c2cc3occc3n12 (stereo not given),0,0,0,-,0,0
COc1cccc(C(=O)Nc2c(C(N)=O)oc3ccccc23)c1,3.3,-,0,0,0,0
COC(=O)COc1ccc(S(=O)(=O)Nc2ccc(NC(C)=O)cc2)cc1C,0,0,76,0,0,0
CCOC(=O)c1cc2c(ccn2C)n1CC(=O)N1CCN(c2ccccc2OC)CC1,0,0,69.3,0,0,0
COc1ccccc1NC(=O)c1ccc(N)cc1,4.1,-,0,0,0,0
CCCn1c(=O)c(C(=O)Nc2cnccn2)c(O)c2ccccc21,0,-,0,-,0,0
O=C(Nc1ccc2c(c1)C(=O)N(CC1CCCO1)C2=O)c1ccccc1Br (stereo not given),0,0,0,0,0,0
O=C(c1ccc2c(c1)OCCO2)N1CCN(Cc2ccccc2)CC1,0,0,66.9,0,0,0
